Experimental data as given in PubChem BioAssay.
“And” between values parts separate entries of the source, which are not always exact repeats. Equal values may be shown once. Results filed as inconclusive are left out. The source made the active and inactive calls.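 The calls were made as follows, unless noted: active = normalized viability below 100% at a tested concentration; inactive = the rest.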

Key:
[1] = growth inhibition of DIPG glioma cells, dose response, cell-based, SU-DIPG-XVII, MIPE5.0, CellTiter-Glo, qHTS (AID 1347060; cut-off not given, nearly all actives have AC50 up to about 26 µM;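 as to AC50: cells exposed to compound for 48 hours before viability readout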); conditions: SU-DIPG-XVII viability, CellTiter-Glo ATP luminescence
[2] = growth inhibition of DIPG glioma cells, dose response, cell-based, JHH-DIPG-1, MIPE4.0, CellTiter-Glo, qHTS (AID 1347062; cut-off not given, nearly all actives have AC50 up to about 27 µM;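 as to AC50: cells exposed to compound for two days before readout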); conditions: JHH-DIPG-1 viability, CellTiter-Glo ATP luminescence
[3] = growth inhibition of DIPG glioma cells, dose response, cell-based, SU-DIPG-XIII, MIPE5.0, CellTiter-Glo, qHTS (AID 1347064; cut-off not given, nearly all actives have AC50 up to about 23 µM;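 as to AC50: cells exposed to compound for 48 hours before the viability read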); conditions: SU-DIPG-XIII viability, CellTiter-Glo ATP luminescence
[4] = JHH-DIPG-1 glioma cell viability, MIPE5.0 library, CellTiter-Glo luminescence, qHTS (AID 1347067; cut-off not given, nearly all actives have AC50 up to about 26 µM;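 also: cells exposed to compound for 48 hours before readout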); conditions: JHH-DIPG-1 glioma viability, CellTiter-Glo ATP luminescence
[5] = SU-DIPG-XXV glioma cell viability, MIPE5.0 library, qHTS (AID 1347068; cut-off not given, nearly all actives have IC50 up to about 30 µM;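 as to IC50: cells exposed to compound for 48 hours before viability readout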)
[6] = sensitizers of A549 cells to miR-34 induction, primary screen, imaging, A549 dox-inducible miR-34, nuclei and caspase counts (AID 1347080;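 active = compounds whose cell count with miR-34 switched on is under 0.7 times the count with it off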); conditions: A549 miR-34 inducible, Hoechst nuclei count, 48 h
[7] = survival rescue of mitochondrial mutant cells in low glucose, primary screen, MELAS cybrids, Rieske KO mouse fibroblasts, CellTiter-Glo (AID 1508586;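 active = mean z-score across replicates of 1.96 or higher in either the MELAS or the Rieske mutant cell line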;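 also: z relative to plate mean and SD of compound and empty wells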)
[8] = viability loss in pontine glioma line – cell-based, SU-DIPG-XXV, MIPE5.0, CellTiter-Glo, qHTS, dose response (AID 1347065; cut-off not given, nearly all actives have AC50 up to about 26 µM;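 also: cells exposed to compound for 48 hours before ATP readout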); conditions: CellTiter-Glo ATP luminescence
[9] = SU-DIPG-VI glioma cell viability, MIPE4.0 library, CellTiter-Glo luminescence, qHTS (AID 1347066; cut-off not given, nearly all actives have AC50 up to about 30 µM;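 also: cells exposed to compound for 48 hours before readout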); conditions: CellTiter-Glo ATP luminescence
[10] = ovarian cancer cell viability with rucaparib, profiling panel, oncology-focused library, rucaparib conditional (AID 1508598); conditions: patient-derived ovarian cancer cells, CellTiter-Glo viability, 144 h, stronger effect = lower value
[11] = modifiers of HSF1 nuclear foci, imaging, Selleck Cancer Library (AID 1347162; in the data active = plate-normalised HSF1 focus index below about 0.46); conditions: human cells, at 10 µM; SSMD: measured here: HSF1 foci SSMD mean; cell count: measured here: cell number; plate-normalised HSF1 focus index: stronger effect = lower value
[12] = stronger effect = lower value, cell number ratio, induced over uninduced
[13] = measured here: relative caspase fold change +Dox/-Dox
[14] = measured here: total cells with miR-34 induction, stronger effect = lower value
[15] = measured here: total cells without miR-34 induction
[16] = MELAS cybrid survival, CellTiter-Glo 48 h, stronger effect = higher value
[17] = Rieske KO mouse fibroblast survival, CellTiter-Glo 72 h
[18] = at 0.000305 µM, OCI-C5x cells, with rucaparib 10 µM, 100% = cells with rucaparib alone
[19] = at 0.000305 µM, OCI-C5x cells, without rucaparib
[20] = at 0.000305 µM, OCI-P5x cells, with rucaparib 20 µM, 100% = cells with rucaparib alone
[21] = at 0.000305 µM, OCI-P5x cells, without rucaparib
[22] = at 0.00122 µM, OCI-C5x cells, with rucaparib 10 µM, 100% = cells with rucaparib alone
[23] = at 0.00122 µM, OCI-C5x cells, without rucaparib
[24] = at 0.00122 µM, OCI-P5x cells, with rucaparib 20 µM, 100% = cells with rucaparib alone
[25] = at 0.00122 µM, OCI-P5x cells, without rucaparib
[26] = at 0.00488 µM, OCI-C5x cells, with rucaparib 10 µM, 100% = cells with rucaparib alone
[27] = at 0.00488 µM, OCI-C5x cells, without rucaparib
[28] = at 0.00488 µM, OCI-P5x cells, with rucaparib 20 µM, 100% = cells with rucaparib alone
[29] = at 0.00488 µM, OCI-P5x cells, without rucaparib
[30] = at 0.0195 µM, OCI-C5x cells, with rucaparib 10 µM, 100% = cells with rucaparib alone
[31] = at 0.0195 µM, OCI-C5x cells, without rucaparib
[32] = at 0.0195 µM, OCI-P5x cells, with rucaparib 20 µM, 100% = cells with rucaparib alone
[33] = at 0.0195 µM, OCI-P5x cells, without rucaparib
[34] = at 0.0781 µM, OCI-C5x cells, with rucaparib 10 µM, 100% = cells with rucaparib alone
[35] = at 0.0781 µM, OCI-C5x cells, without rucaparib
[36] = at 0.0781 µM, OCI-P5x cells, with rucaparib 20 µM, 100% = cells with rucaparib alone
[37] = at 0.0781 µM, OCI-P5x cells, without rucaparib
[38] = at 0.313 µM, OCI-C5x cells, with rucaparib 10 µM, 100% = cells with rucaparib alone
[39] = at 0.313 µM, OCI-C5x cells, without rucaparib
[40] = at 0.313 µM, OCI-P5x cells, with rucaparib 20 µM, 100% = cells with rucaparib alone
[41] = at 0.313 µM, OCI-P5x cells, without rucaparib
[42] = at 1.25 µM, OCI-C5x cells, with rucaparib 10 µM, 100% = cells with rucaparib alone
[43] = at 1.25 µM, OCI-C5x cells, without rucaparib
[44] = at 1.25 µM, OCI-P5x cells, with rucaparib 20 µM, 100% = cells with rucaparib alone
[45] = at 1.25 µM, OCI-P5x cells, without rucaparib
[46] = at 5 µM, OCI-C5x cells, with rucaparib 10 µM, 100% = cells with rucaparib alone
[47] = at 5 µM, OCI-C5x cells, without rucaparib
[48] = at 5 µM, OCI-P5x cells, with rucaparib 20 µM, 100% = cells with rucaparib alone
[49] = at 5 µM, OCI-P5x cells, without rucaparib

C=CC[N+]1([C@H]2C[C@H]3[C@@H]4CC[C@H]5C[C@H](O)[C@@H](N6CCOCC6)C[C@]5(C)[C@H]4CC[C@]3(C)[C@H]2OC(C)=O)CCCC1
1.54: fold change [6, 13]
inactive: outcome [1] | outcome [2] | outcome [3] | outcome [4] | outcome [5] | fold change [6, 12] 0.847 | z-score [7, 16] 0.124
9100: cell count [6, 14]
10700: cell count [6, 15]
-0.444: z-score [7, 17]

Cn1cc(/C=C/C(=O)c2cccc(F)c2)cc1/C=C/C(=O)NO
active: AC50 [1] 3.72 µM | AC50 [3] 2.35 µM | AC50 [8] 5.25 µM | AC50 [4] 13.2 µM
inactive: outcome [2] | outcome [9]

CS(=O)(=O)Oc1ccc2c(NC(N)=O)c(C(=O)c3ccc(Cl)cc3Cl)oc2c1
inactive: outcome [1] | outcome [3] | outcome [8] | outcome [4] | outcome [5]
active: AC50 [2] 2.35 µM

COc1cccc2c1C(=O)c1c(O)c3c(c(O)c1C2=O)C[C@@](O)(C(=O)CO)C[C@@H]3O[C@H]1C[C@H](N)[C@H](OC2CCCCO2)[C@H](C)O1 (some centres not stated)
active: AC50 [1] 417 nM and 332 nM | AC50 [2] 16.6 µM | AC50 [3] 2.95 µM and 833 nM | AC50 [8] 4.68 µM and 1.66 µM | AC50 [4] 2.95 µM and 2.35 µM | IC50 [5] 6.61 µM and 9.34 µM

Cc1ccc(S(=O)(=O)Nc2nc3ccccc3nc2Nc2ccc3nsnc3c2)cc1
inactive: outcome [1] | outcome [3] | outcome [4] | outcome [5] | fold change [6, 12] 0.883 | z-score [7, 16] -0.561 | viability [10, 18] 107% | viability [10, 19] 120% | viability [10, 20] 124% | viability [10, 21] 116% | viability [10, 22] 122% | viability [10, 23] 132% | viability [10, 24] 131% | viability [10, 25] 117% | viability [10, 26] 112% | viability [10, 27] 130% | viability [10, 28] 125% | viability [10, 29] 115% | viability [10, 30] 123% | viability [10, 31] 132% | viability [10, 32] 120% | viability [10, 33] 108% | viability [10, 34] 122% | viability [10, 35] 124% | viability [10, 36] 125% | viability [10, 37] 110% | viability [10, 38] 112% | viability [10, 40] 117% | viability [10, 41] 106% | viability [10, 42] 115% | viability [10, 43] 121% | viability [10, 44] 110% | viability [10, 45] 105% | viability [10, 46] 107% | viability [10, 47] 117% | viability [10, 49] 102%
1.38: fold change [6, 13]
active: AC50 [2] 0.512 µM | viability [10, 39] 74.9% | viability [10, 48] 95.1%
3480: cell count [6, 14]
3940: cell count [6, 15]
0.136: z-score [7, 17]

COc1cc2c(cc1OC)CC(=O)N(CCCN(C)C[C@H]1Cc3cc(OC)c(OC)cc31)CC2
inactive: outcome [1] | outcome [2] | outcome [3] | outcome [8] | outcome [9] | outcome [4] | outcome [5]

CCC(C)SSc1ncc[nH]1 (configuration not stated)
active: AC50 [1] 14.8 µM | AC50 [2] 23.5 µM | AC50 [8] 11.8 µM | AC50 [9] 26.4 µM

Cc1cnc(Nc2ccc(OCCN3CCCC3)cc2)nc1Nc1cccc(S(=O)(=O)NC(C)(C)C)c1
6980: cell count [11]
2480: cell count [6, 14]
1.95: fold change [6, 13]
inactive: outcome [2] | outcome [9] | fold change [6, 12] 1.01 | plate-normalised HSF1 focus index [11] 1.11 | viability [10, 18] 104% | viability [10, 19] 124% | viability [10, 21] 110% | viability [10, 22] 113% | viability [10, 23] 121% | viability [10, 25] 109% | viability [10, 26] 112% | viability [10, 27] 125% | viability [10, 28] 102% | viability [10, 29] 109% | viability [10, 30] 107% | viability [10, 31] 121% | viability [10, 33] 112% | viability [10, 34] 106% | viability [10, 35] 122% | viability [10, 37] 105% | viability [10, 38] 105% | viability [10, 39] 113%
active: AC50 [1] 1.05 µM | AC50 [3] 5.9 µM | AC50 [8] 3.72 µM | AC50 [4] 5.25 µM | IC50 [5] 7.42 µM | z-score [7, 16] 1.98 | viability [10, 20] 98.4% | viability [10, 24] 99.3% | viability [10, 32] 95.4% | viability [10, 36] 99.2% | viability [10, 40] 81.7% | viability [10, 41] 96.3% | viability [10, 42] 93.7% | viability [10, 43] 84.4% | viability [10, 44] 78% | viability [10, 45] 88.7% | viability [10, 46] 2.62% | viability [10, 47] 55.3% | viability [10, 48] 1.43% | viability [10, 49] 2%
-3.31: z-score [7, 17]
1.73: SSMD [11]
2450: cell count [6, 15]

N#Cc1cc(NC(=O)Nc2nnc(-c3ccncc3)s2)ccc1-c1cn[nH]c1
inactive: outcome [2] | outcome [3] | outcome [8] | outcome [9] | outcome [5]
active: AC50 [1] 0.372 µM
